In PubChem BioAssay (Tox21) one finds outcome, Potency and max activation data, which are given here for 8 molecules.

In assay [1] the target is Thyrotropin receptor (Homo sapiens) (UniProt P16473). Kind of assay: qHTS assay to identify small molecule antagonists of the thyroid stimulating hormone receptor (TSHR) signaling pathway (AID 1259385; calls by dose curve; further: nearly all actives have a fitted effect of over 20% in size). The method, boiled down: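 TSHR-HEK293 cells (800/well) plated 18 h, then compounds with Ro20-1724 and TSH at 1.5 ng/mL final, 30 min at room temperature. cAMP quantified by HTRF (cAMP-d2/anti-cAMP-cryptate, 1 h); 15 concentrations in triplicate.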
Thyrotropin receptor (Homo sapiens), sequence (P16473 whole entry, looked up): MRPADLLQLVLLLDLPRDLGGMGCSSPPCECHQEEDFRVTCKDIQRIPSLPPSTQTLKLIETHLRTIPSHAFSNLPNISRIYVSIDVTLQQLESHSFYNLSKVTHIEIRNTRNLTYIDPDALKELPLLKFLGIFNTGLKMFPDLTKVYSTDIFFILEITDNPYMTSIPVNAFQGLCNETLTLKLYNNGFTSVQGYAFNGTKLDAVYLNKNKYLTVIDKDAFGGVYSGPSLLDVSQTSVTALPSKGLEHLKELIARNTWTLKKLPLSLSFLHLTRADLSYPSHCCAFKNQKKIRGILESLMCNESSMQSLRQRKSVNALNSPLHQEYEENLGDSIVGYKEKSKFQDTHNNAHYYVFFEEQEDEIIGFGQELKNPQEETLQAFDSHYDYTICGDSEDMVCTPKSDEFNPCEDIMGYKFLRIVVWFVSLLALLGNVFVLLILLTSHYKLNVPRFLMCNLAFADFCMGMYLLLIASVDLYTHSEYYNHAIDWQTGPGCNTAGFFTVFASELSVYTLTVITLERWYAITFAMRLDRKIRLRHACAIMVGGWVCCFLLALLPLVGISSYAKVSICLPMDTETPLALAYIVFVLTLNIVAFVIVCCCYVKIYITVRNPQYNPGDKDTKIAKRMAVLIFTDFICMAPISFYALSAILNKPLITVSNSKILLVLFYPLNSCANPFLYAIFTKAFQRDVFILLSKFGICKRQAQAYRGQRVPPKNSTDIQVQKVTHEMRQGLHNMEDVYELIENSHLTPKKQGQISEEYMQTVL
(In general: Quantitative high-throughput screening tests each substance at several concentrations.)

Assay [2] in a line: qHTS assay to identify small molecule agonists of the estrogen receptor alpha (ER-alpha) signaling pathway in the presence of an antagonist - cell viability counter screen (AID 1259386).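 Further: series mostly up to about 92 µM; cells exposed to compounds for 22 h at 37 °C before the viability read; nearly all actives have a fitted effect of over 30% in size.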 The method, boiled down:
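ICI-182,780 at 10.0nM final accompanies the compound titration (15 concentrations, 22hr, 37C) on VM7Luc4E2 cells. The CellTiter-Fluor fluorescence readout runs in the same wells as the luciferase assay.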

The target in assay [3] is Progesterone receptor (Homo sapiens) (UniProt P06401). The experiment in a line: qHTS assay to identify small molecule agonists of the progesterone receptor (PR) signaling pathway (AID 1346784; calls by dose curve; further: nearly all actives have a fitted effect of over 30% in size). The method, boiled down: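 Beta-lactamase reporter read-out: after 16 hr compound treatment at 37C and a further 2 hr at room temperature with LiveBLAzer B/G FRET substrate, fluorescence was measured in PR-UAS-bla HEK 293T cells grown in 2% charcoal-stripped serum.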
Progesterone receptor (Homo sapiens), sequence (P06401 whole entry, looked up): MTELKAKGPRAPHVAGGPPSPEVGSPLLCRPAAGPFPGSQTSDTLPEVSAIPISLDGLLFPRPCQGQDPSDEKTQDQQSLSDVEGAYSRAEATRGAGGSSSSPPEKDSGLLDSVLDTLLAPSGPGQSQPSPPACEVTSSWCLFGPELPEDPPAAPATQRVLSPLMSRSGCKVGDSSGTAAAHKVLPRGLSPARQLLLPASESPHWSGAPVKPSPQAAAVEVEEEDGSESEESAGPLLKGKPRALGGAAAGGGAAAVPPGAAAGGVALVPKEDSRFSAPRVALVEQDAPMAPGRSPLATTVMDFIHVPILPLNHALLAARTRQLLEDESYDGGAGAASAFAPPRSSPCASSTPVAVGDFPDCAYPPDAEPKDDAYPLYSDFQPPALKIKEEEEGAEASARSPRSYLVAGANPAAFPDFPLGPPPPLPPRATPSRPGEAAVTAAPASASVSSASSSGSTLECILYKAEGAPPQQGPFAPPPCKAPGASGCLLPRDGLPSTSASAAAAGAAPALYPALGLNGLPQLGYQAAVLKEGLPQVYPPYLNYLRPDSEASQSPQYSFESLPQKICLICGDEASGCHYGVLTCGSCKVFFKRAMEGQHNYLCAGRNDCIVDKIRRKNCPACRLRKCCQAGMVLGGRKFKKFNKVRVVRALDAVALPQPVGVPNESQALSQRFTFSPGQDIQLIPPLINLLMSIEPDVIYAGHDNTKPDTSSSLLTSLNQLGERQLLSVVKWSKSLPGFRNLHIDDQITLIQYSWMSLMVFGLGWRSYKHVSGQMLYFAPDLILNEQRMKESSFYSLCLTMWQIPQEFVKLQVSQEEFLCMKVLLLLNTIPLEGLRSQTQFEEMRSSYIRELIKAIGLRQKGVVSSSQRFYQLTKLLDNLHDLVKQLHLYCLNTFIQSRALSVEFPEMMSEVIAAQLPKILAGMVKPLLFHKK

The target is the same in assay [4]. Kind of assay: qHTS assay to identify small molecule antagonists of the progesterone receptor (PR) signaling pathway (AID 1346795; active means well fitted inhibition curve with a large enough effect in the signal ratio in the repeat runs, not every such curve was filed as active; the % refers to the signal ratio). The method, boiled down: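 Read-out is fluorescence from the LiveBLAzer B/G FRET substrate, cleaved by a UAS-controlled beta-lactamase in PR-UAS-bla HEK293T cells after 16 hr exposure to compound plus 1 nM promegestone (final), followed by 2 hr at room temperature.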

The nature of assay [5]: qHTS assay to identify small molecule agonists of the progesterone receptor (PR) signaling pathway - cell viability counter screen (AID 1346799; calls by dose curve; further: nearly all actives have a fitted effect of over 45% in size). The method, boiled down:
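Luminescence from CellTiter-Glo, added after the beta-lactamase FRET read in the same wells, gave cytotoxicity in PR-UAS-bla HEK293T cells treated with compounds for 16 hr at 37C.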

Assay [6] is described as follows: qHTS assay to identify small molecule agonists of the TGF-beta/Smad signaling pathway - cell viability counter screen (AID 1346829). Further: top concentration of the series differs between compounds; nearly all actives have a fitted effect of over 45% in size. The method, boiled down: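 Here the cytotoxicity of library compounds is measured in SBE-bla HEK 293T cells treated for 5 hr, using CellTiter-Glo added to wells already read for the beta-lactamase reporter.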
Assay [7] can be described thus: qHTS assay to identify small molecule agonists of the TGF-beta/Smad signaling pathway (AID 1346859; active means well fitted activation curve with a large enough effect in the signal ratio in the repeat runs, not every such curve was filed as active; the % refers to the signal ratio; further: series mostly up to about 77 µM). The method, boiled down:
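SBE-bla HEK 293T, 4,000 cells/well, plated o/n; cpd in DMSO, 5 hr, 37 C/5% CO2; B/G FRET substrate 2 hr RT; ex 405, em 460/530 nm.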

The target in assay [8] is Thyrotropin-releasing hormone receptor (Homo sapiens) (UniProt P34981). Kind of assay: qHTS assay to identify small molecule antagonists of the thyrotropin-releasing hormone receptor (TRHR) signaling pathway (AID 1346877; active means well fitted inhibition curve with a large enough effect in the repeat runs, not every such curve was filed as active; further: series mostly up to about 51 µM). The method, boiled down: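 Screening used HEK293 cells engineered with TRHR, with a brief 5 min room-temperature compound exposure preceding addition of TRH to 1 nM. The read-out was kinetic calcium-dye fluorescence, concentration-response from 15 doses in triplicate.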
Thyrotropin-releasing hormone receptor (Homo sapiens), sequence (P34981 whole entry, looked up): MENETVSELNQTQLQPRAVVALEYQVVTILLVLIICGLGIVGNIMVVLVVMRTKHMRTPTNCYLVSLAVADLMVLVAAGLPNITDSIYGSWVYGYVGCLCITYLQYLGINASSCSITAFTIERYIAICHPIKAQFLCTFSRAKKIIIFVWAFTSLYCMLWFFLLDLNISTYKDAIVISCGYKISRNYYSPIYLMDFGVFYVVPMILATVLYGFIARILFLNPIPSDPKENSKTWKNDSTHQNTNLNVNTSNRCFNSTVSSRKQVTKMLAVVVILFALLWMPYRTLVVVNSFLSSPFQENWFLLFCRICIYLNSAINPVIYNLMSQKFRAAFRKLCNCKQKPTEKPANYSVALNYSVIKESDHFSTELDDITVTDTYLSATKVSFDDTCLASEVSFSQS

Assay [9] has the same target. The experiment in a line: qHTS assay to identify small molecule agonists of the thyrotropin-releasing hormone receptor (TRHR) signaling pathway (AID 1346891; calls by dose curve; further: series mostly up to about 58 µM). The method, boiled down:
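Intracellular calcium rise, read as fluorescence every second for 3 min, served as the agonist signal in dye-loaded HEK293 cells expressing TRHR; each compound ran at 15 concentrations in triplicate.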

Assay [10] in a line: Human pregnane X receptor (PXR) small molecule agonists, qHTS cell viability counter screen (AID 1346977). Further: nearly all actives have a fitted effect of over 50% in size. The method, boiled down: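 PXR-Luc HepG2, 2,000 cells/well, 5% charcoal-stripped FBS; 5hr settle; cpd 24hr, 37C/5% CO2; CellTiter-Fluor at 23hr, read 1hr later (fluorescence).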
Assay [11] is described as follows: Caspase-3/7 induction in HepG2 cells by small molecules, qHTS assay (AID 1346978). Further: nearly all actives have a fitted effect of over 15% in size. The method, boiled down:
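Wild-type HepG2 cells, 2,000/well, settled 5 hr at 37 C and 5% CO2, then compound-treated for 17 hr; caspase-3/7 activity read by luminescent Caspase-Glo 3/7 after 30 min at room temperature.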

Assay [12] is described as follows: Caspase-3/7 induction in CHO-K1 cells by small molecules, qHTS cell viability counter screen (AID 1346979). Further: nearly all actives have a fitted effect of over 35% in size. The method, boiled down: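 Cells (CHO-K1, wild type) are plated at 1,500 per well and incubated 5hr. Test compounds in DMSO are then pinned in, followed by 16hr at 37C and 5% CO2. Viability is read by CellTiter-Fluor fluorescence after 1hr.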
In assay [13] the target is Nuclear receptor subfamily 1 group I member 2 (Homo sapiens) (UniProt O75469). The experiment in a line: Human pregnane X receptor (PXR) small molecule agonists, qHTS assay (AID 1346982). Further: nearly all actives have a fitted effect of over 35% in size. Further: potency means the concentration at half of the fitted maximal effect. The method, boiled down: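 We seeded PXR-Luc HepG2 cells in assay medium containing 5% charcoal-stripped FBS, added compounds 5 hr later, incubated 24 hr, and read luminescence with ONE-Glo reagent.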
Nuclear receptor subfamily 1 group I member 2 (Homo sapiens), sequence (O75469 whole entry, looked up): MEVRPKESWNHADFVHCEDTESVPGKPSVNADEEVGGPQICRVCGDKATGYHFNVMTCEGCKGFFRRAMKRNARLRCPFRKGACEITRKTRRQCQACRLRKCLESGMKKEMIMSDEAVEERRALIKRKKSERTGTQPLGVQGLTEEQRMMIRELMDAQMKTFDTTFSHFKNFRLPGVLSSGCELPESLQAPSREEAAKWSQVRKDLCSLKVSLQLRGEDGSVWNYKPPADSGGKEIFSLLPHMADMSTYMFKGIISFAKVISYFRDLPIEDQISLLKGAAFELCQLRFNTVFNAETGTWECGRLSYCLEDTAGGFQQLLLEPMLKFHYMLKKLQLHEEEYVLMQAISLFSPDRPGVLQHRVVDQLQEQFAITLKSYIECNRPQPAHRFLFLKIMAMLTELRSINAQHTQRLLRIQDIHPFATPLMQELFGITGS

A short description of assay [14]: qHTS assay to identify small molecule antagonists of the progesterone receptor (PR) signaling pathway - cell viability counter screen (AID 1346798).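 Further: HEK293T PR-UAS-bla cells stimulated with the agonist R5020; series mostly up to about 92 µM; nearly all actives have a fitted effect of over 50% in size.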 The method, boiled down:
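HEK293T PR-UAS-bla, 2% charcoal-stripped FBS; 4 hr pre-plate; cpd + R5020, 16 h 37C; LiveBLAzer read first; then CellTiter-Glo 30 min RT, luminescence.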

The nature of assay [15]: Caspase-3/7 induction in CHO-K1 cells by small molecules, qHTS assay (AID 1346980). Further: nearly all actives have a fitted effect of over 15% in size. The method, boiled down:
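Wild-type CHO-K1 cells exposed to compounds for 17hr at 37 C, 5% CO2. Caspase-3/7 activity then measured by Caspase-Glo 3/7 luminescence after 30min at room temperature.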

Assay [16] is described as follows: Caspase-3/7 induction in HepG2 cells by small molecules, qHTS cell viability counter screen (AID 1346981). Further: series mostly up to about 92 µM; nearly all actives have a fitted effect of over 30% in size. The method, boiled down: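 Multiplexed with the caspase-3/7 assay: HepG2 cells, 16 hr compound treatment, CellTiter-Fluor viability detection by fluorescence.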
Assay [17] can be described thus: qHTS assay to identify small molecule antagonists of the TGF-beta/Smad signaling pathway - cell viability counter screen (AID 1346824). Further: nearly all actives have a fitted effect of over 50% in size. The method, boiled down: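 SBE-bla HEK 293T cells, incubated overnight, then compound plus 0.25 ng/mL TGF-beta1 (stock added) for 5 hr at 37 C. Viability was read in the same wells by CellTiter-Glo luminescence after 30 min at room temperature.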

The target of assay [18] is Nuclear receptor subfamily 1 group I member 2 (Rattus norvegicus) (UniProt Q9R1A7). The experiment in a line: Rat pregnane X receptor (rPXR) activation by small molecules, qHTS assay (AID 1346983). Further: nearly all actives have a fitted effect of over 20% in size. Conditions: rPXR luciferase reporter cells, One-Glo luminescence, 24 h; active compounds read high. The method, boiled down: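 Cell-based rPXR activation assay: rPXR cells, 2,000 per well, rested 5hr at 37 C, then exposed to compounds in DMSO for 24 hr at 37 C. Luciferase activity read by One-Glo luminescence after 30 min at room temperature.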
Nuclear receptor subfamily 1 group I member 2 (Rattus norvegicus), sequence (Q9R1A7 whole entry, looked up): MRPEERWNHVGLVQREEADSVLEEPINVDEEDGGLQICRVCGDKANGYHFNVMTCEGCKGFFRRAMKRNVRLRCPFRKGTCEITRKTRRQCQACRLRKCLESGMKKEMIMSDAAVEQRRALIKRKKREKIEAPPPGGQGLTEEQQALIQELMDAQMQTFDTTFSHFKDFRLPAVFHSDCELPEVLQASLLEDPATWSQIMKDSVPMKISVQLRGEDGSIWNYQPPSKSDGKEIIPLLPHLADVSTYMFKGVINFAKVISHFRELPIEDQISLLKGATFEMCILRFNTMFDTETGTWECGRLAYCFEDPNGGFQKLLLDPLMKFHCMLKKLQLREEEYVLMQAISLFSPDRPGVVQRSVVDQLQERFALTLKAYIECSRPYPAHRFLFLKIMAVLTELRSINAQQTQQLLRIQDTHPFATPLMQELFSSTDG

SMILES strings stand for the structures. Unmarked numbers belong to inactive results. Results filed as inconclusive are left out. Active and inactive are the calls of the source. Unless noted, the call rests on the fitted dose curve; in most records, active means well fitted curve in the direction sought with a large enough effect in the repeat runs; inconclusive means weak or mixed curves; inactive means no such curve, though single readings can be large; an effect the other way counts as inactive or inconclusive.
On the % scale 0 is the no-effect control and ±100 the full control effect.

Regarding `C=C(C)C1CCC(C)(O)CC1` (stereo unspecified), the result in assay [1], in assay [6], in [7], in assay [8] and in assay [9] was inactive. In addition, the Potency entry in assay [2], in [3], in [4], in assay [5], in assay [10] and in [11] was “inactive” in each case. In addition, the Potency entry in assay [12] and in [13] was “inactive” each time.
For the molecule `Cc1cc(C(C)(C)C)c(O)c(C)c1CC1=NCCN1`, the molecule was classed as inactive in [1], in assay [6], in assay [7], in [8], in [9] and in [15]. Also, the Potency result in assay [2], in assay [3], in [4], in [14], in assay [10] and in assay [11] was “inactive” each time. The Potency result in assay [12], in assay [16] and in [13] was “inactive” throughout.
`Cc1ccc2c(c1)OCC(=O)CO2`: the call in assay [1], in assay [6], in [7], in assay [8], in [9] and in assay [15] was inactive. Besides, the Potency result in assay [2], in [3], in assay [4], in assay [14], in assay [10] and in [11] was “inactive” each time. The Potency entry in [12] and in assay [13] was “inactive” each time.
Take `CCCCC(CC)COCCO` (stereo unspecified): the result in assay [1], in assay [17], in assay [6], in [7], in [8] and in assay [9] was inactive. The Potency entry in [2], in [3], in assay [4], in [14], in assay [10] and in assay [11] was “inactive” throughout. For the same molecule, the Potency entry in assay [12] and in assay [16] was “inactive” each time.
Consider `BrCCCCCBr`, for which the call in assay [1], in [17], in [6], in [7], in [8] and in [9] was inactive. Moreover, the outcome in assay [15] was inactive. For the same molecule, the Potency entry in assay [2], in assay [4], in assay [14], in assay [5], in [10] and in [11] was “inactive” throughout. Also, the Potency entry in assay [12], in assay [16] and in assay [13] was “inactive” each time.
Regarding `CCC(C=O)CC`, the result in assay [1], in assay [17], in assay [6], in assay [7], in [8] and in [9] was inactive. The Potency result in assay [2], in [4], in [14], in assay [5], in [10] and in assay [11] was “inactive” in each case. The Potency entry in [12], in assay [16] and in [13] was “inactive” in each case.
For the molecule `COc1ccc2nc(SCc3ncc(C)c(OC)c3C)[nH]c2c1`, the molecule was classed as inactive in assay [1], in assay [17], in [6], in assay [7] and in assay [15]. Besides, the Potency entry in assay [2], in assay [3], in assay [14], in [5], in assay [10] and in assay [11] was “inactive” throughout. Further, the Potency result in [12] and in assay [16] was “inactive” each time. In assay [13], the Potency is 23.7 µM (active).
In the case of `CC1=C(C(=O)O)N2C(=O)[C@@H](NC(=O)[C@H](N)c3ccc(O)cc3)[C@H]2SC1`, the molecule was called inactive in assay [1], in assay [17], in [6] and in assay [7]. Also, the Potency result in assay [2], in [5], in assay [10], in [11] and in assay [12] was “inactive” each time. For the same molecule, in [18], the max activation was -3.3%.
